Assay results reported in PubChem BioAssay.
Activity calls are given as the source filed them.

Tests used:
[1] = small molecules captured by biotinylated probe aFSTL3 – biochemical, small-molecule microarray, fluorescence 635/667, stem cell growth factor project, primary screen (AID 1064); details: higher = more signal;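 further: measures binding of the biotinylated anti-FSTL3 antibody to printed compounds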
[2] = binders from COS7 lysate, DM2A8 probe, primary screen, torsin A project, cell lysate, small-molecule microarray, fluorescence 635/667 (AID 1065); details: higher = more signal, COS7 lysate expressing mutant human TOR1A
[3] = small molecules captured by biotinylated probe aFGF2 – biochemical, small-molecule microarray, fluorescence 635/667, stem cell growth factor project, primary screen (AID 1067); details: higher = more signal;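 further: measures binding of biotinylated aFGF2 protein to printed compounds on slides; z-score merges feature fluorescence and signal-to-noise across triplicate slides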
[4] = small molecules captured by biotinylated probe aFGF10 – biochemical, small-molecule microarray, fluorescence 635/667, stem cell growth factor project, primary screen (AID 1071); details: higher = more signal;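 further: score merges 667 nm spot intensity and signal to noise from triplicate slides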
[5] = biological target: Neurogenic locus notch homolog protein 2 (Homo sapiens) (UniProt Q04721); experiment: small molecules binding Notch2 protein – biochemical, small-molecule microarray, 635 nm fluorescence, stem cell growth factors, primary screen (AID 1073); details: higher = more signal
Chain of Neurogenic locus notch homolog protein 2 (Homo sapiens) (Q04721 whole entry, looked up, canonical isoform): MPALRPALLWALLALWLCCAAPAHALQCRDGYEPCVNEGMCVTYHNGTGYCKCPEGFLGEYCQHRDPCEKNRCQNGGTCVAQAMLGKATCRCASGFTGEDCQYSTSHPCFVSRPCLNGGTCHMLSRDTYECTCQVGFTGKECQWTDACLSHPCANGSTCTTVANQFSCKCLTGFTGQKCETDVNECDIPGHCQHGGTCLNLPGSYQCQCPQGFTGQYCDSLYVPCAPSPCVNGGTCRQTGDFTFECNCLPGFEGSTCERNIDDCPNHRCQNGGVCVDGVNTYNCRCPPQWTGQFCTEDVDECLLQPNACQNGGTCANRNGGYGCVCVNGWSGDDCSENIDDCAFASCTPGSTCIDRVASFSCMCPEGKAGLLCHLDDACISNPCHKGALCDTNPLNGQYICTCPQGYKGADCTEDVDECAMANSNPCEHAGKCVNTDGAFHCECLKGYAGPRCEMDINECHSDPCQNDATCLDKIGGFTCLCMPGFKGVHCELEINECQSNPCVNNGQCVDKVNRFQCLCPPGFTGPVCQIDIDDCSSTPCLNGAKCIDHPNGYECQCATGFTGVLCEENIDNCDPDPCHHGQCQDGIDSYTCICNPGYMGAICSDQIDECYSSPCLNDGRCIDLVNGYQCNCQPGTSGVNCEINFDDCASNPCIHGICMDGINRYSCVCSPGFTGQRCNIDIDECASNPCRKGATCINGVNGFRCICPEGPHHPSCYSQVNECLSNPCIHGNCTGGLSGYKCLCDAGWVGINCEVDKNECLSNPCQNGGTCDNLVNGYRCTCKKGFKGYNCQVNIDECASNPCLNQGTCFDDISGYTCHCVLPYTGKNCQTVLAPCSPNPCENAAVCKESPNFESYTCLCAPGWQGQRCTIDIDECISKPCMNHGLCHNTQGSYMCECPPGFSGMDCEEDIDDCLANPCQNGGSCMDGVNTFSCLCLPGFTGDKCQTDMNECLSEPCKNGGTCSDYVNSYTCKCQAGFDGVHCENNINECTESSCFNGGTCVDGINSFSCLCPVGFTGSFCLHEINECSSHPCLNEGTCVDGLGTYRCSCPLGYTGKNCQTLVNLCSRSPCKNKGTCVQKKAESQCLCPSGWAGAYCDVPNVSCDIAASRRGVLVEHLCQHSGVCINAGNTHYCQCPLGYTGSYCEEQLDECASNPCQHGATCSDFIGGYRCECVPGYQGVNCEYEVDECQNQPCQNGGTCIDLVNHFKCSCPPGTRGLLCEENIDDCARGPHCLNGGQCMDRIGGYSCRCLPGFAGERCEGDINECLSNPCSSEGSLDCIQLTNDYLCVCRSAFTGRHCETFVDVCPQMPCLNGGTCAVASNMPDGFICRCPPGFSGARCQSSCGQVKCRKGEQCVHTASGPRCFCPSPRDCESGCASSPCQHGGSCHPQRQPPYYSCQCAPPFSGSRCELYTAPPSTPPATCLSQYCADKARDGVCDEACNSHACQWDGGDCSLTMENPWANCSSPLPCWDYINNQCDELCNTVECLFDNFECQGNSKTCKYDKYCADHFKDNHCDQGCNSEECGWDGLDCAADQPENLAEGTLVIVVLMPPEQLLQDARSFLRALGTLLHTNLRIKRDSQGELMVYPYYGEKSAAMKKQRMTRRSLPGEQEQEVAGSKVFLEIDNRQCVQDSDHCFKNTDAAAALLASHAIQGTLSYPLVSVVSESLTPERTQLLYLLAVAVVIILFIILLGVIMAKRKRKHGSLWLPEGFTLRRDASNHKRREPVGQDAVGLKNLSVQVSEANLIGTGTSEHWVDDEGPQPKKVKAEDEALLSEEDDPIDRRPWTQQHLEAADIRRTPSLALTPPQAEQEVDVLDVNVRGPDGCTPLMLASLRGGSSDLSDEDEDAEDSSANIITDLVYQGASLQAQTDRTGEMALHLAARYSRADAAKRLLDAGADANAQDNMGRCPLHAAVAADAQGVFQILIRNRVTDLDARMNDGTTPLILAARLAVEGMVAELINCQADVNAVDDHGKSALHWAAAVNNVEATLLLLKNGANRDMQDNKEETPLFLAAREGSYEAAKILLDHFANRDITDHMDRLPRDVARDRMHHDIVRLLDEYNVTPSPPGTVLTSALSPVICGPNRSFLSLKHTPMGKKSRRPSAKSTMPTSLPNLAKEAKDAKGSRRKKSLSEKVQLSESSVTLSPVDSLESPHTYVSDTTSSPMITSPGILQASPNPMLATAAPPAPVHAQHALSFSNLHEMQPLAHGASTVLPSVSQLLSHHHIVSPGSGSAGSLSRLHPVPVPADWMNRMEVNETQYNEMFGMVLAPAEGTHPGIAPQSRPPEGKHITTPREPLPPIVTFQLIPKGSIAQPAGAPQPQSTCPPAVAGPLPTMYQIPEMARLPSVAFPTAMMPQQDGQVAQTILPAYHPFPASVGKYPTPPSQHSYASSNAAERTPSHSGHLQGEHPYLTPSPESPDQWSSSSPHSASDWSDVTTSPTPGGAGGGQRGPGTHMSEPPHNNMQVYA

[6] = biological target: Pro-neuregulin-1, membrane-bound isoform (Homo sapiens) (UniProt Q02297); experiment: small molecules binding neuregulin-1 protein – biochemical, small-molecule microarray, fluorescence 635/667, psychiatric disease protein project, primary screen (AID 1075); details: NRG1 binding, 635 nm fluorescence, higher = more signal;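 further: score combines 667 nm spot fluorescence with signal to noise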
[7] = tested on: Neuregulin-1 EGF-like domain; experiment: small molecules binding NRG1 EGF domain – biochemical, small-molecule microarray, 635 nm fluorescence, primary screen (AID 1081); details: higher = more signal;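 further: binding of the protein to compounds printed on small-molecule microarray slides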
[8] = FRG1 expression reporter modulators in myotubes – cell-based, C2C12 myotubes, firefly/Renilla luciferase, luminescence, FRG1 inhibition for FSHD, primary screen (AID 1084); details: FRG1 promoter luciferase, higher = more signal, called active from +8 up or from −8 down
[9] = small molecules captured by biotinylated probe aFST – biochemical, small-molecule microarray, fluorescence 635/667, stem cell growth factor project, primary screen (AID 1086); details: higher = more signal;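 further: score merges 667 nm fluorescence with signal-to-noise of each printed compound spot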
[10] = binders of probe aHhip on microarray, primary screen, stem cell growth factor project, biochemical, small-molecule microarray, fluorescence 635/667 (AID 1087); details: higher = more signal;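 further: score merges spot fluorescence at 667nm with spot signal to noise ratio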
[11] = tested on: PRMT1 (protein arginine N-methyltransferase 1); experiment: small molecules binding arginine methyltransferase PRMT1 – biochemical, small-molecule microarray, 635 nm fluorescence, primary screen (AID 1088); details: higher = more signal;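 further: binding of Prmt1 protein to compounds spotted on small-molecule microarray slides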
[12] = growth effects on S. cerevisiae YJM789 – YJM789 clinical isolate, OD600, 24 h, basal, primary screen (AID 1089); details: higher = more signal, called active from +8 up or from −8 down;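 further: growth of clinical yeast isolate S. cerevisiae YJM 789 seeded 1000 cells per well; test concentration not given here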
[13] = S. pombe growth modifiers, basal conditions – strain 972, OD600, 24 h, no modulator, primary screen (AID 1090);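 further: basal condition with compound alone and no growth modifier present; test concentration not given here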; details: S. pombe 972 growth, higher = more signal, called active from +8 up or from −8 down
[14] = budding yeast growth modifiers under rapamycin – strain BY4716, OD600, 96 h, primary screen (AID 1091); further: test concentration not given here; details: S. cerevisiae BY4716 + rapamycin, higher = more signal, called active from +8 up or from −8 down
[15] = biological target: Torsin-1A-interacting protein 2 (Homo sapiens) (UniProt Q8NFQ8); experiment: small molecules binding lysate-expressed LULL1 – cell lysate, human LULL1 lysate, 635/667 nm fluorescence, primary screen (AID 1092); details: small-molecule microarray, hLULL1 lysate binding, 635 nm fluorescence; higher = more signal;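 further: probe is lysate of COS7 cells overexpressing human LULL1; score merges per-feature 667 nm fluorescence with signal-to-noise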
[16] = optical density change of DRC41 E. coli – strain DRC41, OD650, 24 h, E. coli filamentation project, primary screen (AID 1093);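 further: MC1000 strain lacking acrAB efflux and sulA so SOS filamentation is blocked; test concentration not given here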; details: E. coli DRC41 growth, higher = more signal, called active from +8 up or from −8 down
[17] = probe aLefty2 binding to arrayed compounds – biochemical, biotinylated probe, 635/667 nm fluorescence, primary screen (AID 1094); details: small-molecule microarray, higher = more signal;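 further: score merges spot fluorescence near 667 nm with spot signal-to-noise ratio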
[18] = tested on: Noggin (protein binding on small-molecule microarray); experiment: small molecules binding Noggin protein – biochemical, 635/667 nm fluorescence, primary screen (AID 1095); details: 635 nm fluorescence, higher = more signal;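 further: score merges 667 nm feature fluorescence with signal to noise over triplicate slides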
[19] = biological target: Neurogenic locus notch homolog protein 3 (Homo sapiens) (UniProt Q9UM47); experiment: small molecules binding NOTCH3 protein – biochemical, 635/667 nm fluorescence, primary screen (AID 1096); details: small-molecule microarray, 635 nm fluorescence, higher = more signal
Chain of Neurogenic locus notch homolog protein 3 (Homo sapiens) (Q9UM47 whole entry, looked up): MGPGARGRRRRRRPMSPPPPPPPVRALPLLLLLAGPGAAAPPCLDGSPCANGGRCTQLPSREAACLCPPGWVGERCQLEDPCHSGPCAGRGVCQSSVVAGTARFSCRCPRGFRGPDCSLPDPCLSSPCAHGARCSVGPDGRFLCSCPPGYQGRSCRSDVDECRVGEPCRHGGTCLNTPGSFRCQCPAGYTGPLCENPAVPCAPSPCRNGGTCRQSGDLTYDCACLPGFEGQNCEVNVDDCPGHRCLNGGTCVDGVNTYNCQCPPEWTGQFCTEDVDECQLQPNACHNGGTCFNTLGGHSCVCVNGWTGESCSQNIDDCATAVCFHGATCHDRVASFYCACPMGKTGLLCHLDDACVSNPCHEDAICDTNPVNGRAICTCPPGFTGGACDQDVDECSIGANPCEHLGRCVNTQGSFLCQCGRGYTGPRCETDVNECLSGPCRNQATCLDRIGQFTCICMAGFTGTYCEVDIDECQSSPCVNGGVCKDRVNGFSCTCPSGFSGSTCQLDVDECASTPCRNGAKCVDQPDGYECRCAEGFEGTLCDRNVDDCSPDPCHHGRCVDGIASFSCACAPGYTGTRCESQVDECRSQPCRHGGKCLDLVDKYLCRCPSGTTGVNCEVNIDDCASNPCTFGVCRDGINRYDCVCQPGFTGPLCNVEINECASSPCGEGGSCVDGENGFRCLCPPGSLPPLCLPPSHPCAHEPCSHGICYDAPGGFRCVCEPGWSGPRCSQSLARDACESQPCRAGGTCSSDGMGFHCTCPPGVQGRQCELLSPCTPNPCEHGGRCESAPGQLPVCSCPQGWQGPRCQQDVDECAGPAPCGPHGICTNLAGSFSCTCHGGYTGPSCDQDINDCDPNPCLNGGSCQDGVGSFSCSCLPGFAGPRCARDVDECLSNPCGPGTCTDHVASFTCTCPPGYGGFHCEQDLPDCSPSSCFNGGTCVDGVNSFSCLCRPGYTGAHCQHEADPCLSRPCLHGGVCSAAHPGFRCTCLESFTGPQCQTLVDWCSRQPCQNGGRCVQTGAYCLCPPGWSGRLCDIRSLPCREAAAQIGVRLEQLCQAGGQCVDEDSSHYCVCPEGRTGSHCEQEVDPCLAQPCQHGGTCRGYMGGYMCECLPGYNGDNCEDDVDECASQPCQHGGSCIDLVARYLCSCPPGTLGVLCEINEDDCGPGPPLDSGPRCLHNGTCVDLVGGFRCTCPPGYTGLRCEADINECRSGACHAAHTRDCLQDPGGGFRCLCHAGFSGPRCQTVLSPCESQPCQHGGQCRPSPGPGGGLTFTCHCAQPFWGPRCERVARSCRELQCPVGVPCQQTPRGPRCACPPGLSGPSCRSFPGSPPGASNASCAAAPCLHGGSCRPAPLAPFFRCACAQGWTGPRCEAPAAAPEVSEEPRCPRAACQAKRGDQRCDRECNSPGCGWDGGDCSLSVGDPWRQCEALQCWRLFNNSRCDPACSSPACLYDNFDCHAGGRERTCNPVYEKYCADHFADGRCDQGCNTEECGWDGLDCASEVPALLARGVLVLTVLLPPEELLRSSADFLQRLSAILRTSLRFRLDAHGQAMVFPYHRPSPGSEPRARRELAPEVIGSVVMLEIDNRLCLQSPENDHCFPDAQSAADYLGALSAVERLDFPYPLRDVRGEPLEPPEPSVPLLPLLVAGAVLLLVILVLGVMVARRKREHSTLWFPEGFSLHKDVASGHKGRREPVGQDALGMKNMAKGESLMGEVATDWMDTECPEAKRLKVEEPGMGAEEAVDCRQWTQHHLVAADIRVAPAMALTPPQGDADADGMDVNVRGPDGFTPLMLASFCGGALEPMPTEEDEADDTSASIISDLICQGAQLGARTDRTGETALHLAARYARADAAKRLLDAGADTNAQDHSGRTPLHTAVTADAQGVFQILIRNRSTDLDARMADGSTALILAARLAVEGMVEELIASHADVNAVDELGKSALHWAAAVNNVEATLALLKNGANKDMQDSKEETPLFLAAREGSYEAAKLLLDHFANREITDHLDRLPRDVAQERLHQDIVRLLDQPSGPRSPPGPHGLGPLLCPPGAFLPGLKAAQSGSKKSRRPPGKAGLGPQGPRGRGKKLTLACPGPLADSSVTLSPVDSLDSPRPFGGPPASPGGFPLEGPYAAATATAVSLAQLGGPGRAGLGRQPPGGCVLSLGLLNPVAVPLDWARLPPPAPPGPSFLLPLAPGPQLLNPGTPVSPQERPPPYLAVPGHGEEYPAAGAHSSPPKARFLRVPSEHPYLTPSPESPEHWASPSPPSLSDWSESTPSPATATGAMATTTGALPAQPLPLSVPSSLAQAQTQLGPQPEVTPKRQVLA

[20] = probe aEGFR binding to arrayed compounds – biochemical, biotinylated probe, 635/667 nm fluorescence, primary screen (AID 1097); details: small-molecule microarray, higher = more signal;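 further: probe is a biotinylated anti-EGFR antibody binding compounds printed on slides; score combines fluorescence near 667 nm and signal to noise of each spot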

CCCCCCc1nc(-c2ccc(-c3ccc(Cl)c(Cl)c3)o2)cc2c1[Si](C(C)C)(C(C)C)OC2
composite z-score [1]: 0.0736
composite z-score [2]: -0.207
composite z-score [3]: -0.162
composite z-score [4]: -0.632
composite z-score [5]: -1.01
composite z-score [6]: -0.14
composite z-score [7]: 0.262
z-score [8]: 1.25 (inactive)
composite z-score [9]: -0.634
composite z-score [10]: -0.134
composite z-score [11]: -0.849
z-score [12]: -0.625 (inactive)
z-score [13]: -7.54 (inactive)
z-score [14]: 3.66 (inactive)
composite z-score [15]: 0.582
z-score [16]: 0.66 (inactive)
composite z-score [17]: -0.159
composite z-score [18]: -0.561
composite z-score [19]: -0.453
composite z-score [20]: -0.257

COCCOC(=O)N1C(=O)[C@@]2(c3cc(C#CC4(O)CCCCCC4)ccc31)[C@H](c1ccc(O)cc1)N1[C@H](c3ccccc3)[C@H](c3ccccc3)OC(=O)[C@H]1[C@@H]2C(=O)N1CCCCCCC1
composite z-score [1]: 2.85
composite z-score [2]: 0.567
composite z-score [3]: 0.0059
composite z-score [4]: 0.83
composite z-score [5]: 0.547
composite z-score [6]: 0.903
composite z-score [7]: 1.15
z-score [8]: -0.0559 (inactive)
composite z-score [9]: 2.06
composite z-score [10]: 1.39
composite z-score [11]: 1.55
z-score [12]: -0.016 (inactive)
z-score [13]: 0.056 (inactive)
z-score [14]: 0.367 (inactive)
composite z-score [15]: 2.09
z-score [16]: 0.709 (inactive)
composite z-score [17]: 0.189
composite z-score [18]: 1.3
composite z-score [19]: 1.06
composite z-score [20]: 0.0896

COCCOC(=O)N1C(=O)[C@@]2(c3cc(C#CCC(C(=O)OC)C(=O)OC)ccc31)[C@H](c1ccc(O)cc1)N1[C@H](c3ccccc3)[C@H](c3ccccc3)OC(=O)[C@H]1[C@@H]2C(=O)Nc1nc2ccccc2s1
composite z-score [1]: -0.0882
composite z-score [2]: 1.39
composite z-score [3]: 0.0001
composite z-score [4]: 0.785
composite z-score [5]: 1.27
composite z-score [6]: 1.12
composite z-score [7]: 1.27
z-score [8]: 0.909 (inactive)
composite z-score [9]: 0.606
composite z-score [10]: 0.382
composite z-score [11]: 1.53
z-score [12]: 0.978 (inactive)
z-score [13]: 0.583 (inactive)
z-score [14]: 0.0726 (inactive)
composite z-score [15]: 2.76
z-score [16]: 0.338 (inactive)
composite z-score [17]: 0.0424
composite z-score [18]: 1.39
composite z-score [19]: 1.04
composite z-score [20]: 0.106
